Bioassay records deposited in PubChem by National Center for Advancing Translational Sciences (NCATS).
HP1b chromo inh – blocks HP1-beta chromodomain binding to methylated histone tails. hit rate 0.56% among 390,000. Potency, µM (top dose mostly 114 µM), hits mostly inhibitors. AlphaScreen HP1-beta / biotin-H3K9me3 peptide binding. AID 540317; note: nearly all actives have a fitted effect of over 70% in size
Target sequence (P83916 whole entry, looked up): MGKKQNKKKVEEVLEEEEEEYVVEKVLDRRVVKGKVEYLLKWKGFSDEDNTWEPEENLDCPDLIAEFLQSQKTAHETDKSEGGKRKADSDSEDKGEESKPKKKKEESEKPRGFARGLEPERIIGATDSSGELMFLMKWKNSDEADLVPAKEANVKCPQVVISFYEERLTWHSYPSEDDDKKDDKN
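AlphaScreen: HP1-beta (50 nM) preformed 30 min with biotin-H3(1-18)K9me3 peptide (50 nM) in PBS pH 7.4, 0.01% Tween-20. Compound added for 30 min at RT, then streptavidin donor/nickel chelate acceptor beads (10 ug/mL) for 30 min.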
PLK1 PBD inh – blocks phosphopeptide binding to human PLK1 polo-box domain; hit rate 2.8% among 360,000; P53350; Potency, µM, hits mostly inhibitors; Plk1 PBD binding of FITC phosphopeptide, fluorescence polarization; note: series mostly up to about 57 µM; nearly all actives have a fitted effect of over 65% in size
ALOX12 inh – blocks human arachidonate 12S-lipoxygenase; P18054; purified 12hLO, xylenol orange hydroperoxide absorbance; Potency, µM (highest dose often 108 µM), actives largely listed as inhibitors; hit rate 1.1% among 580,000; AID 1671190
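Purified human 12hLO at 150 nM in 25 mM Hepes, 0.01% Triton X-100, pH 7.0, preincubated 15 min at room temperature with compound. Reaction started with 40 uM arachidonic acid, 30 min at room temperature. Hydroperoxide measured by Fe-xylenol orange, 573/405 nm absorbance ratio.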
JMJD2A Tudor – JMJD2A Tudor domain (human) inhibition. O75164. AlphaScreen JMJD2A-Tudor / H3K4me3 peptide binding. Potency, µM (doses to about 114 µM), most hits filed as inhibitors. hit rate 4.4% among 390,000. AID 504339; note: nearly all actives have a fitted effect of over 50% in size
G9a inh – blocks human histone lysine methyltransferase G9a; hit rate 8.8% among 350,000; G9a H3K9 monomethylation, AlphaScreen, 2 h; AID 504332; Q96KQ7; Potency, µM (titrated, usually from 102 µM), hits mostly inhibitors; note: nearly all actives have a fitted effect of over 75% in size
Target sequence (Q96KQ7 913-1193 limits assumed): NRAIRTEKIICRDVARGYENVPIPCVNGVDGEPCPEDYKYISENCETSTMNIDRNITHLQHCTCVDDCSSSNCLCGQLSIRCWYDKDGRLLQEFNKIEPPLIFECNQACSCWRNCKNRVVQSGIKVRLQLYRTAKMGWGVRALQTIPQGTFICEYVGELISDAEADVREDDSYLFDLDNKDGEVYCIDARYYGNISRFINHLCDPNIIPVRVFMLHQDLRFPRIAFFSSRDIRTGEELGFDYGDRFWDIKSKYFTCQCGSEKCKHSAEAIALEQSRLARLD
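Signal arises when biotinylated H3K9 peptide, once monomethylated, bridges streptavidin donor and antibody-captured acceptor beads. Enzyme at 20 nM was preincubated 15 min with test compounds; peptide 500 nM and SAM 20 uM then reacted for 2 h.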
BAZ2B inh – BAZ2B (human) inhibition | Q9UIF8 | AlphaScreen BAZ2B-H3K14Ac peptide displacement | Potency, µM (doses to about 114 µM), hits mostly inhibitors | hit rate 4.4% among 360,000; note: nearly all actives have a fitted effect of over 60% in size
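AlphaScreen luminescence quantifies BAZ2B engagement of H3K14Ac peptide; the protein and biotinylated peptide are both at 50 nM final, buffer PBS pH 7.4 with 0.01% Tween-20, all steps at room temperature.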
Numbers stand for hits; . = inactive; ? = inconclusive; / = no result shown; [ ] = remark or other dose. Compounds with a hit are over-represented: about 9% of the library has one in this group of screens. Calls come from the whole dose curve; as a rule, active = well fitted curve in the direction sought with a large enough effect; inconclusive = small, poorly fitted or top-dose-only effect, or another doubt; inactive = no such curve, though single readings can be large; an effect the other way counts as inactive or inconclusive.

SMILES	HP1b chromo inh	PLK1 PBD inh	ALOX12 inh	JMJD2A Tudor	G9a inh	BAZ2B inh
CCOc1ccc2nc(SC3CC(=O)N(c4ccc(OC)cc4)C3=O)sc2c1 (configuration not stated)	.	.	.	.	13µM	.
COc1cc(/C=C2\NC(=S)N(C)C2=O)ccc1O	.	.	?	.	?	?
COc1cc2nc(N(CCCN(C)C)C(=O)c3ccc(S(=O)(=O)N4CCc5ccccc5C4)cc3)sc2cc1OC	.	.	?	.	40µM	.
C[C@H](CO)NC(=O)[C@@H]1C[C@H]1[C@@H](NP(=O)(c1ccccc1)c1ccccc1)c1ccccc1	.	.	.	.	.	.
CCNC(=S)Nc1cccc(S(=O)(=O)NC2=NCCC2)c1	.	.	.	.	.	.
Cc1ccc(S(=O)(=O)N/N=C/c2cccc(OC3CSC3)c2)cc1	.	.	?	.	8.9µM	.
COc1ccc(C(NC(=O)c2ccco2)c2ccc(OC)c(OC)c2)cc1 (configuration not stated)	.	.	.	.	.[12.7 µM]	.
Cc1ccccc1NC(=O)CSc1n[nH]c(-c2ccco2)n1	.	.	.	.	.	.
COC(=O)[C@H](C)[C@@H]1C[C@@]1(C)[C@@H](NC(=O)OCc1ccccc1)c1ccccc1	.	.	.	.	.	.
CCn1ncc(-c2csc(N)n2)c1C	.	.	.	.	.	?
COc1ccccc1N1CCN(C(=O)COc2cc(C)ccc2C)CC1	?	21µM	.	20µM	.	.
O=C1C2C3c4ccccc4C(c4ccccc43)C2C(=O)N1/N=C/c1cccc(O)c1 (configuration not stated)	.	.	.	.	.	.
Cc1[nH]c2ccccc2c1Cc1n[nH]c(=S)o1	.	?	?	79µM	8.9µM	.
COc1cc(CNCc2ccccc2)ccc1OCC(O)c1ccccc1 (configuration not stated)	.	.	.	20µM	11µM	?
COc1cc(NC(=O)CCCn2c(=S)[nH]c3ccccc3c2=O)cc(OC)c1OC	.	.	.	.	.	.
CCn1c(-c2cccn(Cc3ccc(Cl)cc3Cl)c2=O)n[nH]c1=S	.	.	.	.[11.4 µM]	8.9µM	.
COc1ccc2ccccc2c1/C=N\NC(=O)c1cccnc1	.	.	.	.	/	/
CC1(C)Cc2c(c(-c3ccco3)nc3sc4c(NCCN5CCOCC5)ncnc4c23)CO1	.	.	.	.	17.8µM	.
COC(=O)c1ccc2nc(-c3ccc(F)cc3)c(Cc3cccc(F)c3)n2c1	/	.	.	/	/	/
COc1ccc(N=C2NC(=O)CS2)c([N+](=O)[O-])c1	.	26.7µM	.	.	.	.
N#CC1=C(N)NC(SCc2ccccc2)=C(C#N)C12CCCCC2	.	?	?	?	?	.
CC(C)CC(NC(=O)COc1ccccc1)C(=O)O (configuration not stated)	.	.	.	.	.	.
C=CCN1C(=O)C2(OCCCO2)c2cc(CCCC)ccc21	.	.	.	.	.	.
Cc1cccc(C2C3=C(Nc4[nH]n(-c5ccccc5)c(=O)c42)c2ccccc2C3=O)c1 (configuration not stated)	?	?	35µM	35µM	20µM	32µM
CC1CCN(CC(O)COc2ccc(OCC(O)CN3CCC(C)CC3)cc2)CC1 (configuration not stated)	.	.	.	.	/	.
SMILES	HP1b chromo inh	PLK1 PBD inh	ALOX12 inh	JMJD2A Tudor	G9a inh	BAZ2B inh
O=C(c1cnccn1)N1CCc2c([nH]c3ccccc23)C1c1cccc(Cl)c1 (configuration not stated)	.	.	.	?	?	?
COc1ccc(-c2cc(C(=O)O)c3ccccc3n2)c(OC)c1	.	.	?	.	.[12.7 µM]	.
Cc1ccc[n+](-c2nc3ccccc3nc2[N-]S(=O)(=O)c2ccccc2)c1	.	.	.	.	.	.
O=C(Nc1ccc(S(=O)(=O)Nc2nccs2)cc1)C1=NN(c2ccccc2)C(=O)CC1	.	.	.	.	45µM	.
COC(CNC(=O)c1ccc(-n2c(=S)[nH]c3ccccc3c2=O)cc1)OC	.	.	.	.	?	?
CC(=O)NC1CCN(Cc2nc(-c3sccc3C)oc2C)CC1	/	/	.	/	/	/
COc1cccc(CN2CCNC(=O)C2CC(=O)NC2CCOCC2)c1OC (configuration not stated)	.	.	.	.	45µM	.
CCOC(=O)CSC1=C(C#N)C(c2ccc(Cl)cc2)C(C(=O)OC)C(=O)N1 (configuration not stated)	.	23.8µM	?	.	?	.
CN1CCc2c(n(CC(O)CN(CCO)CCO)c3ccccc23)C1=O (configuration not stated)	.	.	.	.	35µM	.
Cc1ccccc1N(Cc1cc(=O)[nH]c2ccccc12)C(=O)C(C)C	.	.	?	.	79µM	.
COc1cc(-c2cc(C(=O)NCc3ccco3)c3ccccc3n2)cc(OC)c1OC	.	.	?	.	50µM	.
CC1(C)CC(=O)C(C(C2=C(O)CC(C)(C)CC2=O)c2cccnc2)C(=O)C1 (configuration not stated)	.	.	.	.	50µM	.
CN(C)C(CNC(=O)CCc1ncc(-c2ccc(F)cc2)o1)c1cccc(F)c1 (configuration not stated)	/	/	.	/	/	/
CCOC(=O)c1c(-c2ccco2)csc1NC(=O)CSc1nnc(N)s1	.	.	.	.	40µM	?
Cc1c(OCc2nn[nH]n2)ccc2c3c(c(=O)oc12)CCCC3	.	.	.	.	71µM	.
CCOC(=O)c1c(S(=O)(=O)N2CCCCCC2)c(C)n(C)c1C	.	.	.	.	.	.
CSc1ccc(C=NNc2ccc(S(=O)(=O)Nc3ccccc3C(=O)O)cc2[N+](=O)[O-])cc1	20µM	?	?	20µM	/	/
OCCN(Cc1ccccc1)Cc1ncccc1O	.	.	.	.	/	/
CN1CCN(Cc2coc3c(Cl)cc(Cl)cc3c2=O)CC1	?	.	?	8.9µM	25µM	50µM
COc1ccc([C@H]2N[C@]3(CCCN(Cc4cccn4C)C3=O)[C@H]3C(=O)N(C)C(=O)[C@@H]23)cc1	/	.	11µM	/	/	/
O=C(NCc1cccs1)c1ccc(CSc2nc3cccnc3n2Cc2ccccc2F)cc1	?	/	?	5.6µM	2.5µM	8.9µM
Cc1ccccc1OCC(=O)Nc1cccc(NC(=O)c2ccco2)c1	.	.	.	.	.[12.7 µM]	.
O=C(NCc1cccnc1)c1cc2nc(-c3cccs3)cc(C(F)(F)Cl)n2n1	.	.	.	.	50µM	.
C/C(=N\Nc1cccc([N+](=O)[O-])c1)c1ccccc1O	.	.	?	.	?	.
Cn1nnc(C(O)CNCc2ccc(Cl)cc2)n1 (configuration not stated)	.	.	.	.	.	.
SMILES	HP1b chromo inh	PLK1 PBD inh	ALOX12 inh	JMJD2A Tudor	G9a inh	BAZ2B inh
COc1cccc(NC(=O)COc2cc(O)c3c(c2)OC(C)(C)CC3=O)c1	.	.	.	.	.	.
C/C(=N/NC(=O)c1ccccn1)c1c[nH]c2ccccc12	.	.	.	.	?	50µM
CCc1ccc(N(C(=O)CNC(=O)c2ccco2)C(C(=O)NC2CCCC2)c2cccnc2)cc1 (configuration not stated)	.	?	.	50µM	.	.
Cn1c2c(c(=O)n(C)c1=O)C(c1cccc(O)c1)CC(=O)N2 (configuration not stated)	.	/	.	.	.	.
CCC(=O)Oc1ccc2ccccc2c1CNC(=O)c1ccccc1	.	.	.	.	.	.
O=C(Nc1ccc2ncccc2c1)c1ccccc1	.	8.4µM	?	22µM	/	.
